Assay results from PubChem BioAssay.
Active and inactive are the calls of the source.

test: optical density shifts of acrAB sulA E. coli – strain DRC41, OD650, 48 h, E. coli filamentation inducer project, primary screen (AID 1152); settings: higher = more signal, called active from +8 up or from −8 down;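 further: E. coli MC1000 strain DRC41 lacking acrAB efflux pump and sulA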

Structure (SMILES)	z-score
O=C(NCC(O)CO)[C@@]1(CCS(=O)(=O)c2ccccc2)N=C(c2ccc(OCCCO)cc2)O[C@H]1c1ccccc1 (some centres not stated)	-0.295 (inactive)
COCCCNC(=O)[C@@H]1c2ccccc2C(=O)N(Cc2ccc(OC(F)(F)F)cc2)[C@H]1c1ccc(CO)cc1	-0.771 (inactive)
Cc1ccc(F)cc1S(=O)(=O)N[C@H]1CCN(Cc2ccc(OC(C)C)cc2)C1	-4.19 (inactive)
CC1CC/C=C\[C@H]2OC34C=CCN(c5ccc(Cl)cc5)C(=O)[C@H]3N(CCCCCCO)C(=O)[C@]4(C)C2C(=O)O1 (some centres not stated)	0.348 (inactive)
O=C1C2C=CC(C(O)c3c(F)cccc3Cl)N(Nc3ccc([N+](=O)[O-])cc3)C2C(=O)N1c1ccccc1 (configuration not stated)	-0.262 (inactive)
[N-]=[N+]=Nc1ccccc1[C@@H]1OC(c2ccc(OCCCO)cc2)=N[C@]1(CCS(=O)(=O)c1ccccc1)C(=O)NCC(O)CO (some centres not stated)	0.401 (inactive)
C=CC[C@@]1(C(=O)OC)N=C(c2ccc(OCCCO)cc2)O[C@@H]1c1ccccc1N=[N+]=[N-]	0.0465 (inactive)
COC(=O)[C@@]1(Cc2ccc(OC)cc2)[C@H]2c3cc(C(=O)N4CCCC4)n(CCn4cc([N+](=O)[O-])nc4C)c3C[C@H]2CN1C(=O)c1ccccc1	-2.21 (inactive)
CN1C(=O)C2C(C3CC3)C=C3CN(Cc4cccc(Cl)c4)[C@@H]([C@@H](O)Cc4ccccc4)C3C2C1=O (some centres not stated)	1.14 (inactive)
COc1ccccc1CN1C(=O)c2ccccc2[C@](Cc2ccccc2I)(C(=O)NCC(C)C)[C@@H]1c1ccc(CO)cc1	2.48 (inactive)

test: probe aLefty1 binding on compound microarray – biochemical, small-molecule microarray, 635/667 nm fluorescence, primary screen (AID 1153); settings: higher = more signal;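 further: score merges spot fluorescence with signal-to-noise ratio from the scanned slide images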

Structure (SMILES)	composite z-score
CCOC(=O)C1=CC[C@@H](c2ccc(OC)cc2)N(S(=O)(=O)c2ccc(C)cc2)[C@H]1c1ccc(C)cc1	0.578
CCOC(=O)C[C@H]1[C@H](OC(=O)Cc2ccc3c(c2)OCO3)[C@@H](NC(=O)c2ccc3ccccc3n2)c2cc(OCCCO)ccc2N1C(=O)Cc1ccc(OC)cc1	-0.0573
CC(C)(C)N1CC=CC23O[C@@H]4C=CCOC(=O)[C@@H]4[C@H]2C(=O)N(CCO)[C@@H]3C1=O (some centres not stated)	-0.0967
CCOC(=O)C1=CC[C@@H](c2ccc(OC)cc2)N(S(=O)(=O)c2ccc(C)cc2)[C@H]1CC	-0.0018
COc1ccc(NN2C(C(O)c3ccc(I)cc3)C=CC3C(=O)N(C4CCCCC4)C(=O)C32)cc1 (configuration not stated)	0.425
C=CCOC(=O)[C@H]1[C@@H]2C(=O)O[C@@H](c3ccccc3)[C@@H](c3ccccc3)N2[C@@H](c2ccc(OCCOC(=O)[C@@H]3C[C@@H]4C(=O)N[C@@H](CCCC[N+](C)(C)C)C(=O)N4[C@@H]3c3ccc(O)cc3)cc2)[C@]12C(=O)Nc1ccc(I)cc12	0.521
Cc1ccc(S[C@]2(C(=O)NCc3ccccc3)CC(=O)N(Cc3ccccc3C(F)(F)F)[C@@H]2c2ccc(CO)cc2)cc1	-0.012
CC(C)=CCCC(C)=CC(O)C1C=CC2C(=O)NC(=O)C2N1Nc1ccccn1 (configuration not stated)	-0.864
O=C1O[C@H](c2ccccc2)[C@H](c2ccccc2)N2[C@H]1[C@@H](C(=O)O)[C@]1(C(=O)Nc3ccc(C#CCCO)cc31)[C@H]2c1ccc(OCCO)cc1	0.154
C=CCN1C(=O)[C@@]2(O[C@@H](CCn3cc([C@H](O)c4ccccc4)nn3)[C@H]([Si](C)(C)c3ccc(OC)cc3)[C@H]2C)c2cc(N3C(=O)c4cccc5cccc3c45)ccc21	-0.101
NC(=O)NCC#Cc1ccc2c(c1)[C@]1(C(=O)N2)[C@H](c2ccc(OCCO)cc2)N2[C@H](c3ccccc3)[C@H](c3ccccc3)OC(=O)[C@H]2[C@@H]1C(=O)O	-0.0536
CO[C@H]1O[C@H](CO)[C@@H](OC(=O)Nc2ccc3c(c2)OCO3)[C@H](OC(=O)Nc2ccccc2-c2ccccc2)[C@H]1OC(=O)Nc1ccccc1-c1ccccc1	-0.0536
CC1CC/C=C\[C@H]2OC34C=CCN(c5ccc6ccccc6c5)C(=O)[C@H]3N(C(C)CO)C(=O)[C@@H]4C2C(=O)O1 (some centres not stated)	-0.0933
COC(=O)[C@@]1(Cc2ccc(OC)cc2)[C@H]2c3cc(C(=O)N4CCCC4)n(Cc4ccc(C(F)(F)F)nc4)c3C[C@H]2CN1C(=O)c1ccccc1	-0.0647
Cc1ccc(C(C)CC(O)C2C=CC3C(=O)N(C)C(=O)C3N2Nc2ccccc2)o1 (configuration not stated)	0.356
C=CC[C@@]1(C(=O)N(C)C)N=C(c2ccc(OCCCO)cc2)O[C@@H]1c1ccccc1CN=[N+]=[N-]	0.0513
COC(=O)[C@@]1(Cc2ccccc2)[C@H]2c3cc(C(=O)N4CCCC4)n(Cc4ccc(OC)c(OC)c4)c3C[C@H]2CN1C(=O)c1ccccc1	0.347
